Our source for the growth inhibition values is PubChem BioAssay (NCI).

Where “and” joins values, the source holds several entries; their conditions need not be identical. Identical values can stand only once. This is part of a sample that, as a whole, favours compounds with a hit. Of some 79,000 tested, about 15% had one in any assay. Values without a mark were called inactive. Calls of active or inactive are those of the source. No stated cut-off is given here; in the data, active means growth inhibition above about 70%; inactive means the rest.

This assay can be described thus: NCI Yeast Anticancer Drug Screen. Data for the mgt1 strain (AID 153). The settings on record: S. cerevisiae mgt1 mutant growth inhibition, stronger effect = higher value. As to the method:
Growth inhibition of yeast strains with defined genetic alterations is measured as a screen for potential anti-cancer activity. Selected strains with alterations in DNA damage repair or cell cycle control were exposed to compounds and growth inhibition was measured relative to vehicle treated controls. The strain used in this assay is mgt1

As to `CCC(C)/C(C)=N/NC(N)=O` (stereo not given), the growth inhibition (at 1.2 µM) was 0%; the growth inhibition (at 3.7 µM) is -2%; the growth inhibition (at 11.0 µM) was 1%; the growth inhibition (at 33.0 µM) is 14%; the growth inhibition (at 100.0 µM) was 1%.

On to `CCN(CC)c1cccc(Nc2nc3ccccc3s2)c1`, for which the growth inhibition reads like this: (at 1.2 µM) 6%; (at 3.7 µM) 6%; (at 11.0 µM) 5%; (at 33.0 µM) 7%; (at 100.0 µM) 7%.

Regarding `Cc1cccc(N2CCN(C(=O)/C(=C/c3ccccc3)NC(=O)c3ccccc3)CC2)c1`, the growth inhibition is, setting by setting: (at 1.2 µM) -4%; (at 3.7 µM) -4%; (at 11.0 µM) 0%; (at 33.0 µM) 44%; (at 100.0 µM) 54%.

For `CN(C)N=Nc1ccc(NC=O)cc1`, the growth inhibition reads like this: (at 1.2 µM) 20%; (at 3.7 µM) 27%; (at 11.0 µM) 23%; (at 33.0 µM) 88% (active); (at 100.0 µM) 99% (active).

Regarding `CC(C)(C(=O)NN)c1ccccc1`, the growth inhibition reads like this: (at 1.2 µM) 4%; (at 3.7 µM) 10%; (at 11.0 µM) 22%; (at 33.0 µM) 54%; (at 100.0 µM) 90% (active).

As to `C#CC1=CC(=O)C(OC)=CC1=O`, the growth inhibition by setting is: (at 1.2 µM) 0%; (at 3.7 µM) 11%; (at 11.0 µM) 48%; (at 33.0 µM) 99% (active); (at 100.0 µM) 99% (active).

`[N-]=[N+]=NC1CC(n2ccc(=O)[nH]c2=O)OC1COC(c1ccccc1)(c1ccccc1)c1ccccc1` (stereo not given): the growth inhibition was 0% (at 1.2 µM); 3% (at 3.7 µM); 16% (at 11.0 µM); 76% (active) (at 33.0 µM); 80% (active) (at 100.0 µM).

Take `COc1ccc2[nH]c3c(C)c4cc[n+](C)cc4c(C)c3c2c1`: the growth inhibition by setting is: (at 1.2 µM) 15% and 2%; (at 3.7 µM) 28% and 12%; (at 11.0 µM) 26% and 24%; (at 33.0 µM) 38% and 29%; (at 100.0 µM) 39% and 55%.
